Laboratory results as given in PubChem BioAssay AID1159580 (chemical genetic matrix, 2015).
In all, about 5,500 compounds went through this assay and about 2,000 (36%) were called active. Not shown: some 18% with an inconclusive outcome. Cut-off read from the data, not from the text of the source: active = normalized growth mostly below about 0.91 (no sharp cut-off); inconclusive = no clear call, values can overlap the other calls; inactive = mostly above about 0.92. The list shows a part of the results.

Assay: chemical genetic growth profiling, strain panel (AID 1159580);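 note: tested at 20 µM; growth read once vehicle control cultures reached saturation at 30 °C; 1 = growth at the plate median or of vehicle wells; lower values mean less growth of the strain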
Conditions: growth OD
[1] = S. cerevisiae deletion strains, locus YAL013W, strain DEP1, active compounds read low
[2] = S. cerevisiae deletion strains, locus YBR229C, strain ROT2, active compounds read low
[3] = S. cerevisiae deletion strains, locus YDL101C, strain DUN1, active compounds read low
[4] = S. cerevisiae deletion strains, locus YDR150W, strain NUM1, active compounds read low
[5] = S. cerevisiae deletion strains, locus YEL061C, strain CIN8, active compounds read low
[6] = S. cerevisiae deletion strains, locus YGR078C, strain PAC10, active compounds read low
[7] = S. cerevisiae deletion strains, locus YHR030C, strain SLT2, active compounds read low
[8] = S. cerevisiae deletion strains, locus YHR087W, strain rtc3, active compounds read low
[9] = S. cerevisiae deletion strains, locus YJR043C, strain POL32, active compounds read low
[10] = S. cerevisiae deletion strains, locus YJR075W, strain HOC1, active compounds read low
[11] = S. cerevisiae deletion strains, locus YLR039C, strain RIC1, active compounds read low
[12] = S. cerevisiae deletion strains, locus YLR058C, strain SHM2 (second series), active compounds read low
[13] = S. cerevisiae deletion strains, locus YLR085C, strain ARP6, active compounds read low
[14] = S. cerevisiae deletion strains, locus YLR262C, strain YPT6, active compounds read low
[15] = S. cerevisiae deletion strains, locus YML094W, strain GIM5, active compounds read low
[16] = S. cerevisiae deletion strains, locus YMR219W, strain ESC1, active compounds read low
[17] = S. cerevisiae deletion strains, locus YMR263W, strain SAP30, active compounds read low
[18] = S. cerevisiae deletion strains, locus YNL153C, strain GIM3, active compounds read low
[19] = S. cerevisiae deletion strains, locus YNL298W, strain CLA4 (second series), active compounds read low
[20] = S. cerevisiae deletion strains, locus YNL322C, strain KRE1, active compounds read low
[21] = S. cerevisiae deletion strains, locus YNR030W, strain Alg12, active compounds read low
[22] = S. cerevisiae deletion strains, locus YPL055C, strain LGE1, active compounds read low
[23] = S. cerevisiae deletion strains, locus YPL241C, strain CIN2, active compounds read low
[24] = S. cerevisiae deletion strains, locus YPR135W, strain CTF4, active compounds read low
[25] = S. cerevisiae deletion strains, locus YDL134C, strain PPH21, active compounds read low
[26] = S. cerevisiae deletion strains, locus YMR307W, strain GAS1, active compounds read low
[27] = S. cerevisiae deletion strains, locus YCL061C, strain MRC1, active compounds read low
[28] = S. cerevisiae strains, strain wild type, active compounds read low

Measured: normalized growth

COc1ccc(Br)c(-c2nnc(-c3ccccc3[N+](=O)[O-])o2)c1
inactive: [1] 0.993 | [2] 1.01 | [3] 0.985 | [4] 0.943 | [5] 0.973 | [6] 1.02 | [7] 0.964 | [8] 1.02 | [9] 0.955 | [10] 0.975 | S. cerevisiae deletion strains, locus YKL190W, strain CNB1, active compounds read low 1.01 | [11] 1.07 | [12] 1.02 | [13] 0.953 | [14] 1.06 | [15] 1 | [16] 1.01 | [17] 0.978 | S. cerevisiae deletion strains, locus YNL128W, strain TEP1, active compounds read low 1.04 | [18] 1 | [19] 0.985 | [20] 1.01 | [21] 1 | [22] 0.953 | [23] 0.977 | [24] 1.07

O=[N+]([O-])c1ccc(Oc2c(Cl)cccc2Cl)c(Cl)c1Oc1c(Cl)cccc1Cl
inactive: [1] 0.98 | [2] 0.981 | [3] 0.95 | [25] 0.993 | [4] 0.992 | [5] 0.998 | [6] 0.984 | [7] 0.956 | [8] 1.04 | [9] 0.961 | [10] 1.04 | [11] 0.902 | [12] 0.991 | [13] 0.976 | [14] 0.949 | [15] 1.01 | [16] 1 | [17] 1.01 | [26] 1.02 | [18] 0.986 | [19] 0.953 | [20] 0.987 | [21] 0.969 | [22] 1 | [23] 0.961 | [24] 0.901

O=[N+]([O-])c1cccnc1Oc1ccc(Cl)cc1
inactive: [1] 0.94 | [2] 0.939 | [25] 0.973 | [4] 0.917 | [5] 0.977 | [8] 0.93 | [10] 0.933 | [12] 0.95 | [13] 0.789 | [15] 0.937 | [16] 0.954 | [17] 0.936 | [19] 0.858 | [21] 0.906 | [22] 0.959 | [23] 0.935 | [28] 0.917
active: [27] 0.895 | [3] 0.875 | [6] 0.886 | [7] 0.543 | [9] 0.886 | [11] 0.657 | [14] 0.707 | [18] 0.919 | [20] 0.933 | [24] 0.613

CN1CCCC1c1cccnc1 (stereo not given)
inactive: [1] 0.987 | S. cerevisiae deletion strains, locus YAL040C, strain CLN3, active compounds read low 0.984 | S. cerevisiae deletion strains, locus YCL061C, strain MRC1 (second series), active compounds read low 0.981 | [4] 0.981 | S. cerevisiae deletion strains, locus YDR363W, strain ESC2, active compounds read low 1.02 | S. cerevisiae deletion strains, locus YER002W, strain NOP16, active compounds read low 0.994 | [26] 1.03 | [18] 0.986 | S. cerevisiae deletion strains, locus YNL175C, strain NOP13, active compounds read low 0.992 | S. cerevisiae deletion strains, locus YNL197C, strain WHI3, active compounds read low 0.995 | S. cerevisiae deletion strains, locus YNL224C, strain SQS1, active compounds read low 0.991 | [20] 0.98 | S. cerevisiae deletion strains, locus YOR083W, strain WHI5 (second series), active compounds read low 0.988 | [22] 1 | [23] 0.984

COc1ccccc1NC(=S)NCCC(=O)O
inactive: [1] 1.01 | [2] 1 | [27] 1 | [3] 0.985 | [4] 0.955 | [5] 0.991 | [6] 0.995 | [7] 1.03 | [8] 0.986 | S. cerevisiae deletion strains, locus YJL187C, strain SWE1, active compounds read low 1.01 | [10] 1.03 | [11] 1.03 | [12] 1.01 | [13] 1.03 | [14] 1.02 | [15] 0.963 | [16] 1.01 | [17] 0.989 | [18] 0.996 | [19] 1.02 | [20] 0.999 | [21] 1.01 | [22] 0.919 | [23] 1.07 | [24] 0.984 | [28] 1.01
